# Nrf2 ARE act: activates Nrf2 signaling; 410,000 compounds, 0.31% hits; AREc32 ARE-luciferase reporter (MCF7-derived line), luminescence, 24 h; Potency, µM (highest dose often 46.1 µM), inactives show top-dose activation, usual class: activators; AID 624171; further: % of control where 0% means no effect; nearly all actives have a fitted effect of over 65% in size
#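 Quantitative high-throughput format: AREc32 reporter cells, 1000 per well, received compound by pin transfer and were incubated 24 hr at 37 deg C, 5% CO2, before Steady-Glo luminescence detection.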
# A549 tox: kills or reduces viability of A549 cells in Nrf2 counter-screen; A549 ARE-Fluc cells, CellTiter-Fluor viability, 18-24 h; Potency, µM (highest dose often 46 µM), inactives show at the top dose activity change, negative = cytotoxicity, hits mostly inhibitors; 390,000 compounds, 0.16% hits; AID 504648; further: on the % scale 0 is the no-effect control and ±100 the full control effect
#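 A549 ARE-Fluc cells in 5% FBS OPTI-MEM, 5000 cells/well, rested 2 h then exposed to compounds in concentration-response for 18-24 h at 37 °C. Viability by CellTiter-Fluor fluorescence (Ex 405/Em 525) after 30 min; luciferase luminescence (BugLite, 15 min, RT) read afterwards.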
# ELG1 DNA repair: inhibitors of ELG1-dependent DNA repair in HEK293T cells. HEK293T ELG1-luciferase reporter, luminescence, 16 h; DNA damage induced by 5-fluorouridine. Potency, µM (series often up to 46.1 µM), for the others: top-dose activity change, negative = inhibition, most hits filed as inhibitors. 330,000 compounds, 2.3% hits. AID 504467; further: on the % scale 0 is the no-effect control and ±100 the full control effect; nearly all actives have a fitted effect of over 55% in size
#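 In this reporter screen, reduction of luminescence relative to DMSO vehicle indicated activity. Compounds and 5-fluorouridine were added together to 2,000 cells per well, incubated for 16 hr at 37 °C, then developed with ONE-Glo.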
# Nrf2 block: blocks Nrf2 signaling | A549 ARE-Fluc reporter, luciferase luminescence, 18-24 h | Potency, µM (doses to about 46 µM), for the others: at the highest dose activity change, negative = inhibition, actives largely listed as inhibitors | 360,000 compounds, 2.1% hits; further: on the % scale 0 is the no-effect control and ±100 the full control effect; nearly all actives have a fitted effect of over 60% in size
#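 Two sequential reads on A549 ARE_Fluc cells exposed to compound for 18-24 h: a CellTiter-Fluor fluorescence read for viability, then a luciferase luminescence read for Nrf2/ARE activity.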
# * marks the source's active call; other numbers are inactive results; ? = inconclusive; . = no result given; [ ] = dose if it differs, or a comment. Most compounds without a hit are left out; they make up all but 3.7% or so of the library. The call rests on the fitted dose curve; in most records, active means well fitted curve in the direction sought with a large enough effect; inconclusive means small, poorly fitted or top-dose-only effect, or another doubt; inactive means no such curve, though single readings can be large; an effect the other way counts as inactive or inconclusive. Potency means the concentration at half of the fitted maximal effect.
SMILES,Nrf2 ARE act,A549 tox,ELG1 DNA repair,Nrf2 block
CCOc1ccc(N2C(=O)CC(SC(=NC)Nc3ccc4c(c3)OCO4)C2=O)cc1 (stereo not drawn),-1%,1%,26µM*,-3%
COc1ccc(OC)c(-c2csc(N(Cc3ccco3)C(=O)c3ccco3)n2)c1,2%,9%,18µM*,?
CCOC(=O)N1CCN(Cc2nc3c(c(=O)n(C)c(=O)n3C)n2Cc2cccc(C)c2)CC1,-1%,5%,18µM*,-5%
O=C(Nc1ccccc1O)c1cccc(NC(=O)c2ccco2)c1,7.9µM*,0%,12µM*,9%
CCOc1ccccc1CN1CCNC(=O)C1CC(=O)NCc1ccccn1 (stereo not drawn),-1%,11%,20%,9%
c1ccc(-c2nc(N3CCOCC3)cc(N3CCOCC3)n2)cc1,0%,1%,15µM*,-8%
O=C(NCCNC(=O)c1cc(Cl)ccc1Cl)c1ccco1,-1%,3%,8%,-14%
CSc1ccccc1NC(=O)c1cc(-c2cccnc2)nc2ccc(Br)cc12,1%,-17%,23µM*,?
COc1ccc(N=c2oc3cc(O)ccc3cc2C(=O)Nc2ccccn2)cc1OC,0%,-9%,4.1µM*,28%
C=C1C(=O)[C@@]23[C@H](O)C[C@@H]4C(C)(C)CC[C@H](O)[C@]4(C)[C@@H]2C[C@H](O)[C@@H]1[C@H]3O,-2%,?,16µM*,15µM*
O=C(c1cc(C2CC2)nn1-c1ccccc1)N1CCN(S(=O)(=O)c2ccccc2)CC1,-1%,6%,-18%,-16%
O=c1c2sc3ccccc3c2n(Cc2ccc(Cl)cc2)c(=O)n1Cc1ccco1,4%,-1%,.,-7%
CC(=O)Oc1ccc(N(C(C)=O)S(=O)(=O)c2ccc(Cl)cc2)c2ccccc12,8%,1%,18µM*,11%
CC(=O)c1ccc(N2CCN(c3ccc(C(F)(F)F)cn3)CC2)cc1,0%,0%,-4%,9.2µM*
CCNC(=S)N(CCc1cccc(C)c1)Cc1cc2cc(OC)c(OC)cc2[nH]c1=O,0%,-12%,8.2µM*,23µM*
Cc1cccc(-n2c(-c3ccco3)nc3c(cnn3-c3ccccc3C)c2=O)c1,2%,-6%,.,21µM*
COc1ccc(NC(=O)CSc2nnc3ccc(-c4cccnc4)nn23)cc1,0%,-2%,1%,4%
CCCCNc1c(-c2cccc(-c3ccc(OC)cc3)c2)nc2cc(C)ccn12,-4%,?,23µM*,?
CCOc1ccc(C(=O)N2CCSC2=S)cc1,0%,-2%,-1%,?
CCCOc1ccc(C(=O)NNC(=S)NC(=O)CC)cc1,0%,?,?,4.6µM*
CCOC(=O)C(Cc1ccc(NC(C)=O)cc1)N1C(=O)c2ccccc2C1=O (stereo not drawn),0%,-6%,?,8%
Cc1ccc(S(=O)(=O)c2cc3ccccc3oc2=O)cc1,5.6µM*,-1%,-1%,-14%
Cc1cccn2cc(-c3ccc(NC(=O)Cc4ccccc4)cc3)nc12,0%,-4%,3%,-20%
Cc1ccc(N(C)C(=O)N2CCN(S(=O)(=O)c3ccc4ccccc4c3)CC2)cc1,-1%,-17%,?,18µM*
COc1cc2[nH]c(=O)n(CCC(=O)N3CCN(c4cc(Cl)ccc4C)CC3)c(=O)c2cc1OC,0%,?,8.2µM*,?
SMILES,Nrf2 ARE act,A549 tox,ELG1 DNA repair,Nrf2 block
CCc1ccc(-c2cc(C)no2)cc1S(=O)(=O)NCCCN1CCN(c2ccccc2)CC1,1%,-28%,-28%,13µM*
COc1ccccc1CCNC(=O)CN1C(=O)c2ccccc2S1(=O)=O,0%,-5%,5%,-19%
COCC(C)NS(=O)(=O)c1ccc(C(=O)NC(Cc2ccccc2)c2ccccc2)cc1 (stereo not drawn),2%,6%,1%,-1%
COc1ccc(NC(=O)CN2C(=O)C(C)(C)c3cc(S(=O)(=O)N4CCCCC4)ccc32)cc1Cl,5%,?,.,.
CC(=O)Nc1nc(-c2ccccc2)nc(-c2ccccc2OC(C)=O)n1,23%,-25%,21µM*,13µM*
O=C(CSc1nc2nn(-c3ccccc3)c(=O)c-2c2n1CCCCC2)Nc1cccc(F)c1,0%,-9%,?,9.2µM*
Cc1ccc(C(=O)C[n+]2ccc3ccccc3c2)cc1,16%,-5%,?,?
CC(=O)Nc1ccc(NC(=O)c2nc(S(=O)(=O)Cc3ccccc3)ncc2Cl)cc1,-3%,2%,?,4%
CCNS(=O)(=O)c1ccc(CCC(=O)N2CCN(c3ccccc3)CC2)cc1,3%,-8%,-5%,?
Cc1ccc(/C=C(\C#N)C(=O)Nc2ccccn2)o1,14µM*,-7%,?,?
O=C(COc1ccccc1[N+](=O)[O-])Nc1cccc(S(=O)(=O)N2CCCC2)c1,2%,-7%,16µM*,?
CCOC(=O)C1=C(OCc2ccc(Cl)cc2)C2C=C(C)C=CC2N=C1 (stereo not drawn),0%,-2%,16µM*,-25%
CC(=O)N1c2ccc(Cl)cc2C2C=CCC2C1c1cccc2ccccc12 (stereo not drawn),-1%,-28%,23µM*,?
CC1(C)CC2CC(C)(CN2c2ncnc3ccccc23)C1 (stereo not drawn),0%,?,?,10µM*
CC(=O)Nc1ccc(NC(=O)COC(=O)c2c(C)nn(-c3ccccc3)c2C)cc1,6%,0%,-25%,-1%
COc1ccccc1-c1cc(C(=O)NCCc2ccccc2)no1,1%,-2%,?,?
Cc1cc(C(=O)NNc2ccc(C)c(C)c2)no1,7%,9%,8.2µM*,5%
CCOc1ccc2nc(NC(=O)CN3CCC(n4nnc5cc(F)ccc54)CC3)sc2c1,0%,?,9.2µM*,?
CC(=O)N1CCCc2cc(S(=O)(=O)N3CCN(c4ccccc4F)CC3)ccc21,-1%,4%,.,.
Nc1nc(=O)n(C2OC(CO)C(O)C2O)cc1F (stereo not drawn),1%,.,.,.
Cc1ccc(S(=O)(=O)N(CC(=O)c2ccc(Cl)cc2)C(=O)N2CCN(C)CC2)cc1,0%,-7%,18%,5%
COc1ccc(Br)cc1/C=N/NC(=O)c1ccc(COc2ccc3c(c2)CCC3)o1,2%,-10%,?,-5%
COc1ccc2c(c1)[C@H]1[C@H](CO2)[C@H](c2ccccc2)[C@]2(C)C(=O)N(Cc3ccc(C)cc3)CC(=O)N12,0%,-5%,18µM*,-29%
CN(C)S(=O)(=O)n1cnc(C(CCO)c2ncn(S(=O)(=O)N(C)C)c2CCCO)c1 (stereo not drawn),0%,-2%,?,16%
CCC(=O)Nc1ccc(N2CCN(C(=O)c3ccccc3C)CC2)cc1,-1%,-17%,1%,-4%
